# Assay results from PMC7862700, “An all-to-all approach to the identification of sequence-specific readers for epigenetic DNA modifications on cytosine”.
# How the values were obtained:
# Assay in all cases: DAPPL (digital affinity profiling via proximity ligation, sequencing); 10 mM Tris-HCl pH 7.5, 50 mM NaCl, 1 mM DTT, 4% glycerol, room temperature, 30 min; GST-TFs on glutathione beads, 16-mer random dsDNA library, 0.1% formaldehyde crosslink after washing; high values mean tight binding
# FEV = biological target: T1, FEV (Homo sapiens, UniProt Q99581 1-238); conditions: protein: recombinant; tags: N-terminal GST; dsDNA, one strand shown
# T1 sequence: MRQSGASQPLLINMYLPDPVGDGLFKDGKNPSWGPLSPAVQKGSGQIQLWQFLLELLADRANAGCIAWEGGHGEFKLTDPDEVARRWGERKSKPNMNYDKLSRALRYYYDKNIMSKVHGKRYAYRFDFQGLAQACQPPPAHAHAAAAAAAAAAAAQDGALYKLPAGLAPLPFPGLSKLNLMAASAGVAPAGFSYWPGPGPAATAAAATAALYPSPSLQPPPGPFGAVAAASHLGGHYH
# Method in brief: (§1)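 Beads coated with glutathione captured GST-fused human transcription factors that had been expressed in yeast, and the factors were then given DNA barcodes and pooled with a tag-only sample. The pools were incubated with 200 nmole of a random double-stranded 16-mer DNA library in Tris/NaCl/DTT/glycerol buffer for 30 min at room temperature, washed, crosslinked with 0.1% formaldehyde and proximity-ligated with BsaI/T4 ligase at 37 °C for 1 h. PCR amplification and Illumina NextSeq500 sequencing came last. Binding signal is each hexamer's read frequency for a factor divided by its frequency for the tag-only sample.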
# ETV5 = ETV5 (Homo sapiens, UniProt P41161 1-510); conditions: protein: recombinant; tags: N-terminal GST; dsDNA, one strand shown
# Method in brief: as §1
# HSF1 = HSF1 (Homo sapiens, UniProt Q00613 1-529); conditions: protein: recombinant; tags: N-terminal GST; chain copies: 3; dsDNA, one strand shown
# Method in brief: as §1
# SPIC = biological target: T2, SPIC (Homo sapiens, UniProt Q8N5J4 1-248); conditions: protein: recombinant; tags: N-terminal GST; dsDNA, one strand shown
# T2 sequence: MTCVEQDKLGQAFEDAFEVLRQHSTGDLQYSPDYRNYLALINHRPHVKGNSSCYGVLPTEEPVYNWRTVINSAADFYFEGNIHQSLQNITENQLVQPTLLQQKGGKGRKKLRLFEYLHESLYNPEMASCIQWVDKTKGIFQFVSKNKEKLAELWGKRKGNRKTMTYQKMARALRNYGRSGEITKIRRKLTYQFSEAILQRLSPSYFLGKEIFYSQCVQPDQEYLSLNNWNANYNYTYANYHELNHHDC
# Method in brief: as §1
# ELF4 = ELF4 (Homo sapiens, UniProt Q99607 1-663); conditions: protein: recombinant; tags: N-terminal GST; dsDNA, one strand shown
# Method in brief: as §1
# ELK4 = biological target: T3, ELK4 (Homo sapiens, UniProt P28324-2 1-405); conditions: protein: recombinant; tags: N-terminal GST; dsDNA, one strand shown
# T3 sequence: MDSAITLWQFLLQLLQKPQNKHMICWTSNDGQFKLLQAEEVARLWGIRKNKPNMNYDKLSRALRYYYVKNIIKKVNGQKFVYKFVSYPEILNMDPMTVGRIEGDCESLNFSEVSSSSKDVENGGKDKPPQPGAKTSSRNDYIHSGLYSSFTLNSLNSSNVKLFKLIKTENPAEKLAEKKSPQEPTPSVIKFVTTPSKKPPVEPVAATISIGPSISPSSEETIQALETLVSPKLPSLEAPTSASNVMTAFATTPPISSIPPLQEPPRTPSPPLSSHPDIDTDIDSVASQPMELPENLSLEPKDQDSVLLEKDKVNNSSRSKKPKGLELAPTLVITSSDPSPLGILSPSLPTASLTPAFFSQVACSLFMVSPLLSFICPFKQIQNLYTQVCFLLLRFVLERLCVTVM
# Method in brief: as §1
# ETV2 = biological target: T4, ETV2 (Homo sapiens, UniProt O00321 1-342); conditions: protein: recombinant; tags: N-terminal GST; dsDNA, one strand shown
# T4 sequence: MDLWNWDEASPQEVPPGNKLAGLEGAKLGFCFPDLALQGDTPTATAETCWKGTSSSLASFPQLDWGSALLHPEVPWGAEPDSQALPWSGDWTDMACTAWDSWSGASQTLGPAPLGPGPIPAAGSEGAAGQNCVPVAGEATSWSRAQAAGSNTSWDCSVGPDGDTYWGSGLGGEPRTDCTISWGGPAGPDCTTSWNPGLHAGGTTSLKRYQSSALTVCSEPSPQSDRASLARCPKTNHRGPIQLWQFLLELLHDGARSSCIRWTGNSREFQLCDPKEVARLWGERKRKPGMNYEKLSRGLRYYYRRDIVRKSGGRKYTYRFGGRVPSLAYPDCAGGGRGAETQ
# Method in brief: as §1
# ELF3 = biological target: T5, ELF3 (Homo sapiens, UniProt P78545 1-371); conditions: protein: recombinant; tags: N-terminal GST; dsDNA, one strand shown
# T5 sequence: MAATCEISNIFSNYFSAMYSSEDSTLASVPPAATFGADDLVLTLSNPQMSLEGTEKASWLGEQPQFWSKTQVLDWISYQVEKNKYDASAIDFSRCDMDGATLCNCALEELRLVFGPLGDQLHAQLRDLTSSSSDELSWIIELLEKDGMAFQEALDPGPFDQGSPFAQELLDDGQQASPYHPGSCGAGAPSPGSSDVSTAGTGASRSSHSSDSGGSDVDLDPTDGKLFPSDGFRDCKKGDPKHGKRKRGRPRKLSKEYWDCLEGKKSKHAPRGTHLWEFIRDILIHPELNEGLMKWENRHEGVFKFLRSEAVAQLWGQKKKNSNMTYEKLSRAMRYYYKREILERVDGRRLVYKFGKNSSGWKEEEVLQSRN
# Method in brief: as §1
# CRX = CRX (Homo sapiens, UniProt O43186 1-299); conditions: protein: recombinant; tags: N-terminal GST; dsDNA, one strand shown
# Method in brief: as §1
# ETV1 = ETV1 (Homo sapiens, UniProt P50549 1-477); conditions: protein: recombinant; tags: N-terminal GST; dsDNA, one strand shown
# Method in brief: as §1
# ERF = biological target: T6, ERF (Homo sapiens, UniProt P50548 1-548); conditions: protein: recombinant; tags: N-terminal GST; dsDNA, one strand shown
# T6 sequence: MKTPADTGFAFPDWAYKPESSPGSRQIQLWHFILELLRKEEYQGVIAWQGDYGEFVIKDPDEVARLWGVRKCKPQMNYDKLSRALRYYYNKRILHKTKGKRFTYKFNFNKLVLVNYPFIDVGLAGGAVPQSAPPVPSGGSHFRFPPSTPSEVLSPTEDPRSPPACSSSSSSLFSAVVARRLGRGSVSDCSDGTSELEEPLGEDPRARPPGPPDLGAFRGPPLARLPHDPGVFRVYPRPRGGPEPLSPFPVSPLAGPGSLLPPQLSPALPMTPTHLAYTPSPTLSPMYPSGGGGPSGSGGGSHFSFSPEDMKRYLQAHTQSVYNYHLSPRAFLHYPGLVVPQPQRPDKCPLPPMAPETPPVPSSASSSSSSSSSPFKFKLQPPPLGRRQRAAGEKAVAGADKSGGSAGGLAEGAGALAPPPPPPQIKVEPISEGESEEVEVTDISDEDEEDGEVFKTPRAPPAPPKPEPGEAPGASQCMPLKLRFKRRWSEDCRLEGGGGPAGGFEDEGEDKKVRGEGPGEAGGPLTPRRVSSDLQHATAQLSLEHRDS
# Method in brief: as §1
# ETV3L = biological target: T7, ETV3L (Homo sapiens, UniProt Q6ZN32 1-361); conditions: protein: recombinant; tags: N-terminal GST; dsDNA, one strand shown
# T7 sequence: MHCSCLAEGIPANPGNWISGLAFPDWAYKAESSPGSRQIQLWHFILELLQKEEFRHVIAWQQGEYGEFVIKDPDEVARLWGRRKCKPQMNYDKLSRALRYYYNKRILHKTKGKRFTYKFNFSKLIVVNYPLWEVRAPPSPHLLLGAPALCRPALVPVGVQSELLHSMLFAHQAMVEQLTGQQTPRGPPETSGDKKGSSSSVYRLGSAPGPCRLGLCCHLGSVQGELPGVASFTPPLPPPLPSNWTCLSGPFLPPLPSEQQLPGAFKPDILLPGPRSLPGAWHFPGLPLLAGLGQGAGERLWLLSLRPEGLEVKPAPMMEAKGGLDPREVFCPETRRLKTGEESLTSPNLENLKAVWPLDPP
# Method in brief: as §1
# ETS2 = biological target: T8, ETS2 (Homo sapiens, UniProt P15036 1-469); conditions: protein: recombinant; tags: N-terminal GST; dsDNA, one strand shown
# T8 sequence: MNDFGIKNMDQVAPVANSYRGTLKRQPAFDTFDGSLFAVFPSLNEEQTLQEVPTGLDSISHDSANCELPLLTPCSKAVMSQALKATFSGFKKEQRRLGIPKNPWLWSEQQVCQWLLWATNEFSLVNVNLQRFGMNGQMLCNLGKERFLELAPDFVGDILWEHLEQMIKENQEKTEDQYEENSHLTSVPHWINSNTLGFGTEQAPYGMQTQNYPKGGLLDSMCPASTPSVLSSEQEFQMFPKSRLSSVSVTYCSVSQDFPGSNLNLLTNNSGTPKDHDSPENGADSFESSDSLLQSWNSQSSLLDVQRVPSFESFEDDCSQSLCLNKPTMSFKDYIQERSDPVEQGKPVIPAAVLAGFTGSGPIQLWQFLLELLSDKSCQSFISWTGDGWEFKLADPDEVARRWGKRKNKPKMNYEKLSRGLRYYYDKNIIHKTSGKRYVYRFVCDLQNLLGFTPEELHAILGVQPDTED
# Method in brief: as §1
# SPDEF = biological target: T9, SPDEF (Homo sapiens, UniProt O95238 1-335); conditions: protein: recombinant; tags: N-terminal GST; dsDNA, one strand shown
# T9 sequence: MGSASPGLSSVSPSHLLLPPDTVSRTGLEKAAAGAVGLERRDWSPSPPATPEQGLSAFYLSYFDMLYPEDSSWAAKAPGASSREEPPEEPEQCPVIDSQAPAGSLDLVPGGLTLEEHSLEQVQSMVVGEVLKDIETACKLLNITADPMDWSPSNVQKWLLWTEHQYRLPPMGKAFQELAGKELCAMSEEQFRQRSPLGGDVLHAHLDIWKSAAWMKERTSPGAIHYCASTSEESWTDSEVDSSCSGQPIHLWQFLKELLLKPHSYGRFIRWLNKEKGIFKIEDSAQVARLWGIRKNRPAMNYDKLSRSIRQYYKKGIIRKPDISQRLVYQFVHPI
# Method in brief: as §1
# ETV7 = biological target: T10, ETV7 (Homo sapiens, UniProt Q9Y603 1-341); conditions: protein: recombinant; tags: N-terminal GST; dsDNA, one strand shown
# T10 sequence: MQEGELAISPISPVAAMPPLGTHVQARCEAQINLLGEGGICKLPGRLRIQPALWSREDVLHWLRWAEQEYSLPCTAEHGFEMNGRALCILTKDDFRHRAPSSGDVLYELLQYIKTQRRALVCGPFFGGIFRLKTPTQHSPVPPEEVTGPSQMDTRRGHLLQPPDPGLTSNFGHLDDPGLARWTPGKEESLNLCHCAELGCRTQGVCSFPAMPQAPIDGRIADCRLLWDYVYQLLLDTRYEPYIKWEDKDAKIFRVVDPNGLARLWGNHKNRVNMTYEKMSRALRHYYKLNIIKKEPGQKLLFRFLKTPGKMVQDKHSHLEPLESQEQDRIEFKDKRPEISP
# Method in brief: as §1
# ELF5 = biological target: T11, ELF5 (Homo sapiens, UniProt Q9UKW6-2 1-255); conditions: protein: recombinant; tags: N-terminal GST; dsDNA, one strand shown
# T11 sequence: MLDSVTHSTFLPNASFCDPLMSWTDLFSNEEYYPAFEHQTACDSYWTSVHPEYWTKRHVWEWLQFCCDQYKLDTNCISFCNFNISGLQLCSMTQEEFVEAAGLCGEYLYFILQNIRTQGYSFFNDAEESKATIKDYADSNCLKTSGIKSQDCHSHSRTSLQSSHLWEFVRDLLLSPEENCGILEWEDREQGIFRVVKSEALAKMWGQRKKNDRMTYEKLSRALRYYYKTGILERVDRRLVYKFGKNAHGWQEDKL
# Method in brief: as §1
# ETV3 = biological target: T12, ETV3 (Homo sapiens, UniProt P41162-2 1-143); conditions: protein: recombinant; tags: N-terminal GST; dsDNA, one strand shown
# T12 sequence: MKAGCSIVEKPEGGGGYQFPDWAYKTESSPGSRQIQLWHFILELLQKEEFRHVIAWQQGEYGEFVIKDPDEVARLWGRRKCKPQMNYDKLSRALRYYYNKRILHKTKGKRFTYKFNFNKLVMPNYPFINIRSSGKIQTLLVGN
# Method in brief: as §1
# ETV6 = ETV6 (Homo sapiens, UniProt P41212 1-452); conditions: protein: recombinant; tags: N-terminal GST; dsDNA, one strand shown
# Method in brief: as §1
# Sequence of ETV1 (P50549 whole entry): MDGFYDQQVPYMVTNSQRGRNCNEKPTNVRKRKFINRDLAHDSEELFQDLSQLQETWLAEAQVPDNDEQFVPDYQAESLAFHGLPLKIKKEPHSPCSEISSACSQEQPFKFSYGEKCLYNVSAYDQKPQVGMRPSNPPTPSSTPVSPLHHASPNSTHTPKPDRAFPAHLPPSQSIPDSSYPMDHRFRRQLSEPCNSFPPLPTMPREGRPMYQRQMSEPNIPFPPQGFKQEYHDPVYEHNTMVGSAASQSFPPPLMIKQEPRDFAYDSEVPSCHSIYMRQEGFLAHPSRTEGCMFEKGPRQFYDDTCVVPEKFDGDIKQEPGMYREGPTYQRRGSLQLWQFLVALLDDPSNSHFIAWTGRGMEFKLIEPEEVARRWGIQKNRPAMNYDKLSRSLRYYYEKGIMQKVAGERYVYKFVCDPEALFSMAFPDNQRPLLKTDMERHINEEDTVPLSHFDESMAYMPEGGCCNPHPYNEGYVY
# Sequence of ELF4 (Q99607 whole entry): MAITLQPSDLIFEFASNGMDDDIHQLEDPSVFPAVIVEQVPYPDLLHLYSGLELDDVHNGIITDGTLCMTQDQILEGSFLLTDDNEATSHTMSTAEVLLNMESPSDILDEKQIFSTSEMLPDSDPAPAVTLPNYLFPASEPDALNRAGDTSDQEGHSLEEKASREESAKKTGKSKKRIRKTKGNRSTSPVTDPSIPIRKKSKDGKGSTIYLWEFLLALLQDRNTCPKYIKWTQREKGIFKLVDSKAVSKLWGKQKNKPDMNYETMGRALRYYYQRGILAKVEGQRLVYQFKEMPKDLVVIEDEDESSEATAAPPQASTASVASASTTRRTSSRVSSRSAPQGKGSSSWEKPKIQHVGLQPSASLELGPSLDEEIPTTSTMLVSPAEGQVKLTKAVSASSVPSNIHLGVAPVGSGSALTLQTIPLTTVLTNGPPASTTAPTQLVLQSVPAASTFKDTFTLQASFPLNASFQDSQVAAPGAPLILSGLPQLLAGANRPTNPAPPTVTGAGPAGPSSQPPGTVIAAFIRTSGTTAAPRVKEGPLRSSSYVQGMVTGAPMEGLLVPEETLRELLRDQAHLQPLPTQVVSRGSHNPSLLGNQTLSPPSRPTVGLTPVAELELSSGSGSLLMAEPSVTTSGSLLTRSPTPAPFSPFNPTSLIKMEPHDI
# Sequence of ETV5 (P41161 whole entry): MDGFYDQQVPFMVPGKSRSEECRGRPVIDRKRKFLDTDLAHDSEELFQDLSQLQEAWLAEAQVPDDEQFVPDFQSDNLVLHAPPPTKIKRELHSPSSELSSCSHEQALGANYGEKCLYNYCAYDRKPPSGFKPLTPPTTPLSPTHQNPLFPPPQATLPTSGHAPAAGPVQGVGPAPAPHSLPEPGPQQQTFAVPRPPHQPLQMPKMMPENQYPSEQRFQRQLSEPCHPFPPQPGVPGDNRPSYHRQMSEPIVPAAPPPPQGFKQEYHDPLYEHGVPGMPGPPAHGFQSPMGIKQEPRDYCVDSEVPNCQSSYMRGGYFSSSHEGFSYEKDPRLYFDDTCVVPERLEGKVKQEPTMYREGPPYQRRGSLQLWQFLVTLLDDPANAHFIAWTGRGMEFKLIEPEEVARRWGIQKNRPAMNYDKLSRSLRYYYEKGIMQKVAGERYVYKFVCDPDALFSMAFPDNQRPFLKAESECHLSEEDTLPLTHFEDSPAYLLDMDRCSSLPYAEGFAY
# Sequence of HSF1 (Q00613 whole entry): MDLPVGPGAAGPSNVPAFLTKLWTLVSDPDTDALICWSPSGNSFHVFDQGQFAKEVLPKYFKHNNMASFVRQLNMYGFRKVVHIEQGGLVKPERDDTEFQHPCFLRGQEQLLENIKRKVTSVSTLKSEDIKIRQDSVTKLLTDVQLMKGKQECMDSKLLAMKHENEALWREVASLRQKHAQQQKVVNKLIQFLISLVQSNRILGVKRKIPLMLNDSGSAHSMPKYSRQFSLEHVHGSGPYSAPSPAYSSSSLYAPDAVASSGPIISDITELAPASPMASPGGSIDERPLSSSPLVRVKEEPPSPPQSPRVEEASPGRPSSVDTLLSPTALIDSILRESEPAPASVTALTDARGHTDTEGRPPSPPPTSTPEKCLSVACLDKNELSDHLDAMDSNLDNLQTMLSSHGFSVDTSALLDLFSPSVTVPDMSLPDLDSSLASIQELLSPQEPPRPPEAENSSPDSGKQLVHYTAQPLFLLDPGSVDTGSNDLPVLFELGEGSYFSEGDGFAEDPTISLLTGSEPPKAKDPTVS
# Sequence of ETV6 (P41212 whole entry): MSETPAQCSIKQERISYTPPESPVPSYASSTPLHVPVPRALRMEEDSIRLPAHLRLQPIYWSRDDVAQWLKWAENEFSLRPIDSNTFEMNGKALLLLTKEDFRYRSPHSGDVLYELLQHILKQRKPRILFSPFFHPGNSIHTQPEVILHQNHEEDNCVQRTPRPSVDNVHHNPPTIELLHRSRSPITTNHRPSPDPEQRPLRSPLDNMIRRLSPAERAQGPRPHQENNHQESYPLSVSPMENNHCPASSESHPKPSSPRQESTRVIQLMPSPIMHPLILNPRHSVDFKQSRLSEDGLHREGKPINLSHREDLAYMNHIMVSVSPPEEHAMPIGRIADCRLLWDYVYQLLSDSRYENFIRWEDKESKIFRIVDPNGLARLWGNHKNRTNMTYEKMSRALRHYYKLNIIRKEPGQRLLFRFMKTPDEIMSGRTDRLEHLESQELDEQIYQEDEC
# Sequence of CRX (O43186 whole entry): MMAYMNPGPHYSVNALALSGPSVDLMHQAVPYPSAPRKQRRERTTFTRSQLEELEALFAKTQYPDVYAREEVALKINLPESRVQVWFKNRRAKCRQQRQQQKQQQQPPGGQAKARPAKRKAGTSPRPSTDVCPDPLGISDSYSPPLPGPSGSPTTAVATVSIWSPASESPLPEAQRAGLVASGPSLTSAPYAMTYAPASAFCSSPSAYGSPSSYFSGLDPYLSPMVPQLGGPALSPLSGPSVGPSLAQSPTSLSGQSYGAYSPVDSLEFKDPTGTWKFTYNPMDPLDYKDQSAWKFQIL
sequence,measurement,setting,value
TTAAAT,binding signal,FEV,"1.16 fold enrichment (6-mer frequency, TF over GST control)"
same,binding signal,ETV5,"1.2 fold enrichment (6-mer frequency, TF over GST control)"
same,binding signal,HSF1,"1.85 fold enrichment (6-mer frequency, TF over GST control)"
same,binding signal,SPIC,"1.21 fold enrichment (6-mer frequency, TF over GST control)"
same,binding signal,ELF4,"1.14 fold enrichment (6-mer frequency, TF over GST control)"
same,binding signal,ELK4,"1.22 fold enrichment (6-mer frequency, TF over GST control)"
same,binding signal,ETV2,"1.25 fold enrichment (6-mer frequency, TF over GST control)"
same,binding signal,ELF3,"1.22 fold enrichment (6-mer frequency, TF over GST control)"
same,binding signal,CRX,"2.92 fold enrichment (6-mer frequency, TF over GST control)"
same,binding signal,ETV1,"1.16 fold enrichment (6-mer frequency, TF over GST control)"
same,binding signal,ERF,"1.1 fold enrichment (6-mer frequency, TF over GST control)"
same,binding signal,ETV3L,"1.22 fold enrichment (6-mer frequency, TF over GST control)"
same,binding signal,ETS2,"1.19 fold enrichment (6-mer frequency, TF over GST control)"
same,binding signal,SPDEF,"1.16 fold enrichment (6-mer frequency, TF over GST control)"
same,binding signal,ETV7,"1.21 fold enrichment (6-mer frequency, TF over GST control)"
same,binding signal,ELF5,"1.08 fold enrichment (6-mer frequency, TF over GST control)"
same,binding signal,ETV3,"1.15 fold enrichment (6-mer frequency, TF over GST control)"
same,binding signal,ETV6,"1.23 fold enrichment (6-mer frequency, TF over GST control)"
